Experimental data as given in ChEMBL document CHEMBL4296182, “CO-ADD screening of NIH NCI Diversity Set V”.
For part of these data: Potency and affinity values are given separately.

Columns and labels:
Staphylococcus aureus = test: Antibacterial activity against Staphylococcus aureus MRSA ATCC 43300 (CO-ADD:GP_020); MIC in CAMBH media using NBS plates, by Resazurin F(560/590); type: functional; settings: Concentration 20 uM, ASSAY_TEST Inhibition of Bacterial Growth, detection method Resazurin, Fluorescence (ex560/em590), MEDIA CAMHB, plate type 384well, CORNING #3640, time 18 hr
Acinetobacter baumannii = test: Antibacterial activity against Acinetobacter baumannii ATCC 19606 (CO-ADD:GN_034); MIC in CAMBH media using NBS plates, by Resazurin F(560/590); type: functional; settings: Concentration 20 uM, ASSAY_TEST Inhibition of Bacterial Growth, detection method Resazurin, Fluorescence (ex560/em590), MEDIA CAMHB, plate type 384well, CORNING #3640, time 18 hr
Escherichia coli = test: Antibacterial activity against Escherichia coli ATCC 25922 (CO-ADD:GN_001); MIC in CAMBH media using NBS plates, by Resazurin F(560/590); type: functional; settings: Concentration 20 uM, ASSAY_TEST Inhibition of Bacterial Growth, detection method Resazurin, Fluorescence (ex560/em590), MEDIA CAMHB, plate type 384well, CORNING #3640, time 18 hr
Klebsiella pneumoniae = settings: Concentration 20 uM; ASSAY_TEST Inhibition of Bacterial Growth; detection method Absorption (OD600); MEDIA CAMHB; plate type 384well; NBS; CORNING #3640; time 18 hr
Candida albicans = settings: 20 µM
Cryptococcus neoformans = settings: Concentration 20 uM; ASSAY_TEST Inhibition of Fungal Growth; detection method Resazurin; Absorption (OD600-OD570); plate type 384well; NBS; CORNING #3640

## Cn1c(C(=O)c2ccncc2)cc2ccccc21
Staphylococcus aureus
  Inhibition: 10.4%
Acinetobacter baumannii
  Inhibition: 13.49%
Escherichia coli
  Inhibition: 0.36%
Klebsiella pneumoniae
  Inhibition: 4.66%
Candida albicans
  Inhibition: 5.59%
Cryptococcus neoformans
  Inhibition: -4.68%

## Cc1cc(/C=C2\SC(=S)NC2=O)cc(C)c1O
Staphylococcus aureus
  Inhibition: -3.17%
Acinetobacter baumannii
  Inhibition: -16.06%
Escherichia coli
  Inhibition: 6.56%
Klebsiella pneumoniae
  Inhibition: 6.27%
Candida albicans
  Inhibition: 8.55%
Cryptococcus neoformans
  Inhibition: -10.24%

## COc1cc(C(O)c2nc3ccccc3s2)cc(OC)c1OC (configuration not stated)
Staphylococcus aureus
  Inhibition: 9.75%
Acinetobacter baumannii
  Inhibition: -15.16%
Escherichia coli
  Inhibition: 6.66%
Klebsiella pneumoniae
  Inhibition: 12.12%
Candida albicans
  Inhibition: 9.5%
Cryptococcus neoformans
  Inhibition: -12.06%

## Cc1cc(N2CCN(C)CC2)n2nc(-c3ccc(Cl)cc3)nc2n1
Staphylococcus aureus
  Inhibition: 10.15%
Acinetobacter baumannii
  Inhibition: 8.53%
Escherichia coli
  Inhibition: 12.12%
Klebsiella pneumoniae
  Inhibition: 20.83%
Candida albicans
  Inhibition: 5.91%
Cryptococcus neoformans
  Inhibition: -6.75%

## c1ccc(Sc2ncnc3ccccc23)cc1
Staphylococcus aureus
  Inhibition: 3.09%
Acinetobacter baumannii
  Inhibition: -14.3%
Escherichia coli
  Inhibition: 12.91%
Klebsiella pneumoniae
  Inhibition: 8.16%
Candida albicans
  Inhibition: 2.99%
Cryptococcus neoformans
  Inhibition: -14.16%

## Cc1c(NC(=O)Nc2c(Cl)cccc2Cl)c(=O)n(-c2ccccc2)n1C
Staphylococcus aureus
  Inhibition: 9.25%
Acinetobacter baumannii
  Inhibition: 9.07%
Escherichia coli
  Inhibition: 6.32%
Klebsiella pneumoniae
  Inhibition: 8.26%
Candida albicans
  Inhibition: -0.35%
Cryptococcus neoformans
  Inhibition: -0.01%

## Nc1ccn(C2OC(CCl)C(O)C2O)c(=O)n1 (configuration not stated)
Staphylococcus aureus
  Inhibition: 16.82%
Acinetobacter baumannii
  Inhibition: -8.52%
Escherichia coli
  Inhibition: 10.09%
Klebsiella pneumoniae
  Inhibition: 13.7%
Candida albicans
  Inhibition: 0.99%
Cryptococcus neoformans
  Inhibition: -4.88%

## Clc1nc(NCCc2ccccc2)c2c[nH]nc2n1
Staphylococcus aureus
  Inhibition: 2.77%
Acinetobacter baumannii
  Inhibition: 12.4%
Escherichia coli
  Inhibition: 0.9%
Klebsiella pneumoniae
  Inhibition: 13.65%
Candida albicans
  Inhibition: 5.89%
Cryptococcus neoformans
  Inhibition: -10.39%

## CCc1cccc2[nH]c3cc([N+](=O)[O-])ccc3c12
Staphylococcus aureus
  Inhibition: 6.44%
Acinetobacter baumannii
  Inhibition: 1.17%
Escherichia coli
  Inhibition: 2.96%
Klebsiella pneumoniae
  Inhibition: -4.47%
Candida albicans
  Inhibition: 9.1%
Cryptococcus neoformans
  Inhibition: 12.93%

## Nc1nc(=S)ss1
Staphylococcus aureus
  Inhibition: 5.79%
Acinetobacter baumannii
  Inhibition: -17.7%
Escherichia coli
  Inhibition: 2.29%
Klebsiella pneumoniae
  Inhibition: 13.54%
Candida albicans
  Inhibition: 3.85%
Cryptococcus neoformans
  Inhibition: -5.25%

## O=C(/C=C/c1cccnc1)/C=C/c1cccnc1
Staphylococcus aureus
  Inhibition: 16.75%
Acinetobacter baumannii
  Inhibition: 4.07%
Escherichia coli
  Inhibition: 0.92%
Klebsiella pneumoniae
  Inhibition: 20.07%
Candida albicans
  Inhibition: 31.4%
Cryptococcus neoformans
  Inhibition: -2.05%

## COc1ccc(C2C3=C(COC3=O)Oc3cc4c(cc32)OCO4)cc1OC (configuration not stated)
Staphylococcus aureus
  Inhibition: 25.54%
Acinetobacter baumannii
  Inhibition: -8.11%
Escherichia coli
  Inhibition: 12.52%
Klebsiella pneumoniae
  Inhibition: 17.02%
Candida albicans
  Inhibition: 0.53%
Cryptococcus neoformans
  Inhibition: -1.21%

## CC1=CC(C)(C)Nc2ccc(Cc3ccc4c(c3)C(C)=CC(C)(C)N4)cc21
Staphylococcus aureus
  Inhibition: 2.44%
Acinetobacter baumannii
  Inhibition: 4.53%
Escherichia coli
  Inhibition: -20.49%
Klebsiella pneumoniae
  Inhibition: -0.68%
Candida albicans
  Inhibition: 14.9%
Cryptococcus neoformans
  Inhibition: 28.4%

## C=CCOc1ccc(S(C)(=O)=O)cc1
Staphylococcus aureus
  Inhibition: -0.52%
Acinetobacter baumannii
  Inhibition: -11.44%
Escherichia coli
  Inhibition: 7.79%
Klebsiella pneumoniae
  Inhibition: 4.92%
Candida albicans
  Inhibition: 1.73%
Cryptococcus neoformans
  Inhibition: -10.45%

## C#CC1(N2CCCCC2)CCCCC1
Staphylococcus aureus
  Inhibition: 17.84%
Acinetobacter baumannii
  Inhibition: -17.5%
Escherichia coli
  Inhibition: 12.63%
Klebsiella pneumoniae
  Inhibition: -1.14%
Candida albicans
  Inhibition: -1.65%
Cryptococcus neoformans
  Inhibition: -12.88%

## NC(=O)N/N=C1\CC2CC1C1C=CCC21 (configuration not stated)
Staphylococcus aureus
  Inhibition: 5.27%
Acinetobacter baumannii
  Inhibition: -14.41%
Escherichia coli
  Inhibition: 8.37%
Klebsiella pneumoniae
  Inhibition: 17.34%
Candida albicans
  Inhibition: -2.08%
Cryptococcus neoformans
  Inhibition: -9.13%

## CN(C)S(=O)(=O)c1ccc(N)c([N+](=O)[O-])c1
Staphylococcus aureus
  Inhibition: -6.85%
Acinetobacter baumannii
  Inhibition: 12.87%
Escherichia coli
  Inhibition: 8.14%
Klebsiella pneumoniae
  Inhibition: 9.42%
Candida albicans
  Inhibition: 1.38%
Cryptococcus neoformans
  Inhibition: -8.3%

## OC(COc1cccc2ccccc12)CN1CCN(c2ccccc2Cl)CC1 (configuration not stated)
Staphylococcus aureus
  Inhibition: -4.97%
Acinetobacter baumannii
  Inhibition: 8.91%
Escherichia coli
  Inhibition: -13.55%
Klebsiella pneumoniae
  Inhibition: 3.22%
Candida albicans
  Inhibition: 3.81%
Cryptococcus neoformans
  Inhibition: -4.59%

## COc1c(C=O)c2c(c(OC)c1OC)-c1ccc(OC)c(=O)cc1[C@@H](NC(C)=O)CC2
Staphylococcus aureus
  Inhibition: -5.44%
Acinetobacter baumannii
  Inhibition: -11.93%
Escherichia coli
  Inhibition: 15.89%
Klebsiella pneumoniae
  Inhibition: 9.96%
Candida albicans
  Inhibition: 0.57%
Cryptococcus neoformans
  Inhibition: -7.77%

## C[C@]12CC[C@H](O)CC1=CC[C@@H]1[C@@H]2CC[C@]2(C)c3n[nH]cc3C[C@@H]12
Staphylococcus aureus
  Inhibition: 17.35%
Acinetobacter baumannii
  Inhibition: 7.15%
Escherichia coli
  Inhibition: 13.22%
Klebsiella pneumoniae
  Inhibition: 4.71%
Candida albicans
  Inhibition: -0.24%
Cryptococcus neoformans
  Inhibition: -13.74%

## CN1C(=O)c2ccccc2Cc2c(NCc3ccccc3)ncnc21
Staphylococcus aureus
  Inhibition: 11.35%
Acinetobacter baumannii
  Inhibition: 7.35%
Escherichia coli
  Inhibition: 1.48%
Klebsiella pneumoniae
  Inhibition: 18.62%
Candida albicans
  Inhibition: 6.22%
Cryptococcus neoformans
  Inhibition: -9.85%

## O=C(O)C(Cc1c[nH]c2ccccc12)N1C(=O)c2ccccc2C1=O (configuration not stated)
Staphylococcus aureus
  Inhibition: 3.51%
Acinetobacter baumannii
  Inhibition: 4.73%
Escherichia coli
  Inhibition: -5.16%
Klebsiella pneumoniae
  Inhibition: 9.04%
Candida albicans
  Inhibition: 3.93%
Cryptococcus neoformans
  Inhibition: 13.59%

## Oc1cc(-c2ccc(Cl)cc2)nc2ccccc12
Staphylococcus aureus
  Inhibition: 0.37%
Acinetobacter baumannii
  Inhibition: 13%
Escherichia coli
  Inhibition: -1.34%
Klebsiella pneumoniae
  Inhibition: 16.07%
Candida albicans
  Inhibition: 18.1%
Cryptococcus neoformans
  Inhibition: 5.32%

## CC(=O)Nc1nc(C)c(CCCOc2ccc([N+](=O)[O-])cc2)c(O)n1
Staphylococcus aureus
  Inhibition: 4.87%
Acinetobacter baumannii
  Inhibition: 9.03%
Escherichia coli
  Inhibition: 5.24%
Klebsiella pneumoniae
  Inhibition: 2.35%
Candida albicans
  Inhibition: 3.22%
Cryptococcus neoformans
  Inhibition: -1.34%

## COc1cccc(/C=C2\CCc3ccccc3C2=O)c1
Staphylococcus aureus
  Inhibition: 5.14%
Acinetobacter baumannii
  Inhibition: -13.61%
Escherichia coli
  Inhibition: 8.53%
Klebsiella pneumoniae
  Inhibition: 8.43%
Candida albicans
  Inhibition: 9.78%
Cryptococcus neoformans
  Inhibition: -15.01%

## CCOc1nc(OCC)c2cnn(C)c2n1
Staphylococcus aureus
  Inhibition: 17.13%
Acinetobacter baumannii
  Inhibition: -11.25%
Escherichia coli
  Inhibition: 5.79%
Klebsiella pneumoniae
  Inhibition: 6.34%
Candida albicans
  Inhibition: 3.82%
Cryptococcus neoformans
  Inhibition: -3.08%

## O=C(Nc1ccc(Oc2ccc(NC(=O)Nc3ccccc3Cl)cc2)cc1)Nc1ccccc1Cl
Staphylococcus aureus
  Inhibition: 19.6%
Acinetobacter baumannii
  Inhibition: -10.42%
Escherichia coli
  Inhibition: 14.43%
Klebsiella pneumoniae
  Inhibition: 12.03%
Candida albicans
  Inhibition: 16%
Cryptococcus neoformans
  Inhibition: 6.13%

## CC1CC(C)(C)C2=NCCN21 (configuration not stated)
Staphylococcus aureus
  Inhibition: 12.73%
Acinetobacter baumannii
  Inhibition: -16.85%
Escherichia coli
  Inhibition: 7.35%
Klebsiella pneumoniae
  Inhibition: 11.7%
Candida albicans
  Inhibition: 5.23%
Cryptococcus neoformans
  Inhibition: -11%

## Cc1nc(S)nc(O)c1Cc1c(O)ccc2ccccc12
Staphylococcus aureus
  Inhibition: -11.57%
Acinetobacter baumannii
  Inhibition: -9.92%
Escherichia coli
  Inhibition: 5.55%
Klebsiella pneumoniae
  Inhibition: 6.39%
Candida albicans
  Inhibition: 20.9%
Cryptococcus neoformans
  Inhibition: -9.2%

## NC(=O)c1nnsc1-c1ccc(-c2snnc2C(N)=O)cc1
Staphylococcus aureus
  Inhibition: 15.72%
Acinetobacter baumannii
  Inhibition: 9.25%
Escherichia coli
  Inhibition: 9.34%
Klebsiella pneumoniae
  Inhibition: 2.92%
Candida albicans
  Inhibition: -1.56%
Cryptococcus neoformans
  Inhibition: -13.62%

## CC(=O)C1C=CC(C)(C(=O)O)C2C=C(C)C(=O)C(C)(O)C12 (configuration not stated)
Staphylococcus aureus
  Inhibition: 4.72%
Acinetobacter baumannii
  Inhibition: 16.27%
Escherichia coli
  Inhibition: 8.25%
Klebsiella pneumoniae
  Inhibition: 21.21%
Candida albicans
  Inhibition: 1.75%
Cryptococcus neoformans
  Inhibition: -4.78%

## CC(C)(C)c1ccc(OC(=O)c2ccccc2)cc1
Staphylococcus aureus
  Inhibition: -7.46%
Acinetobacter baumannii
  Inhibition: 6.71%
Escherichia coli
  Inhibition: 7.42%
Klebsiella pneumoniae
  Inhibition: 8.33%
Candida albicans
  Inhibition: 9.75%
Cryptococcus neoformans
  Inhibition: -15.41%

## COC(=O)c1cc2c(n1S(=O)(=O)c1ccc(C)cc1)C(=O)C(=O)c1[nH]cc(C(=O)OCc3ccccc3)c1-2
Staphylococcus aureus
  Inhibition: 12.8%
Acinetobacter baumannii
  Inhibition: -9.93%
Escherichia coli
  Inhibition: 4.92%
Klebsiella pneumoniae
  Inhibition: 10.02%
Candida albicans
  Inhibition: -2.87%
Cryptococcus neoformans
  Inhibition: -5.89%

## COC(=O)c1c[n+]([O-])ccc1OC
Staphylococcus aureus
  Inhibition: -9.06%
Acinetobacter baumannii
  Inhibition: -1.68%
Escherichia coli
  Inhibition: -4.59%
Klebsiella pneumoniae
  Inhibition: 7.09%
Candida albicans
  Inhibition: -2.55%
Cryptococcus neoformans
  Inhibition: -2.93%

## CC(=O)N1C(=O)C2(NCC(C)N2)c2ccccc21 (configuration not stated)
Staphylococcus aureus
  Inhibition: 7.15%
Acinetobacter baumannii
  Inhibition: -16.52%
Escherichia coli
  Inhibition: 6.45%
Klebsiella pneumoniae
  Inhibition: 10.18%
Candida albicans
  Inhibition: 2.13%
Cryptococcus neoformans
  Inhibition: -1.95%

## CCOc1ccc(NC(=S)NC(=O)c2ccco2)cc1
Staphylococcus aureus
  Inhibition: 8.6%
Acinetobacter baumannii
  Inhibition: 0.34%
Escherichia coli
  Inhibition: 3.81%
Klebsiella pneumoniae
  Inhibition: 5.03%
Candida albicans
  Inhibition: 7.98%
Cryptococcus neoformans
  Inhibition: -14.9%

## O=C(Nc1cccc(Cl)c1)Nc1nccs1
Staphylococcus aureus
  Inhibition: 1.33%
Acinetobacter baumannii
  Inhibition: -6.03%
Escherichia coli
  Inhibition: 8.66%
Klebsiella pneumoniae
  Inhibition: 7.36%
Candida albicans
  Inhibition: 3.47%
Cryptococcus neoformans
  Inhibition: -22.98%
